In all, about 410,000 compounds went through this assay and about 6,400 (1.6%) were called active. Roughly 20% stayed inconclusive and do not appear here. This is one part of a sample in which actives are shown more often than they occur. Calls follow the shape of the dose curve; as a rule, active = well fitted inhibition curve with a large enough effect; inconclusive = small, poorly fitted or top-dose-only effect; inactive = no such curve, though single readings can be large or run the other way.
% is scaled to controls: 0 for no effect and ±100 for the full control effect; potency is read from the fitted curve at half-maximal effect.

The target in the assay is Glucagon-like peptide 1 receptor (Homo sapiens) (UniProt P43220). The assay is described as follows: qHTS of GLP-1 Receptor Inverse Agonists (Inhibition Mode). Also: nearly all actives have a fitted effect of over 55% in size. Particulars: HEK293 GLP-1R CRE-luciferase, luminescence, 24 h, GLP-1R form is constitutively active; series mostly up to 38.3 µM; activity change, negative = inhibition: at the top concentration. In outline: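 qHTS in 1536-well format: reporter HEK293 cells expressing constitutive GLP-1R activity in DMEM + 10% Nu serum, 24 hr with compounds at 37 deg C, luminescence read after 12 min with detection reagent.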
Chain of Glucagon-like peptide 1 receptor (Homo sapiens) (P43220 whole entry, looked up): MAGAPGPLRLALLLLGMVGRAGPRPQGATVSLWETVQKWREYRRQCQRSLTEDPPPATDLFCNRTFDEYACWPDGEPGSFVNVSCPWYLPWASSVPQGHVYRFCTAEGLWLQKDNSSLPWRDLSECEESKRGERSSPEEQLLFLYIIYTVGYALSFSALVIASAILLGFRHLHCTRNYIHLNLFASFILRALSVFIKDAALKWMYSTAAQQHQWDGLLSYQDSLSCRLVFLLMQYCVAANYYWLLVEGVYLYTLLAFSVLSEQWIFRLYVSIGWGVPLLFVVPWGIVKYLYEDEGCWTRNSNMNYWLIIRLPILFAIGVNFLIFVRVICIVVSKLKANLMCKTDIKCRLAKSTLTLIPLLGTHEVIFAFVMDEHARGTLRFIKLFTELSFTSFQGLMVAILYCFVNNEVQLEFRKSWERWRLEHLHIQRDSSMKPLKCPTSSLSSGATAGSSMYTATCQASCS
On to `COc1ccc(NC(=O)CCN2CCN(CCO)CC2)cc1`, for which the “activity change, negative = inhibition” value is 1.87% (inactive).
Regarding `O=C(Nc1cccc2cccnc12)c1cccc2c(Br)cccc12`, the “activity change, negative = inhibition” value is 9.84% (inactive).
For `CSc1ncccc1C(=O)NCC(c1ccco1)N1CCCCC1` (configuration not stated), the “activity change, negative = inhibition” value is 13.5% (inactive).
`COc1cc(SC)ccc1C(=O)Nc1nc(C)cs1`: the Potency is 1.12 µM (active).
As to `CC(C)CN1CCC1(C)C(=O)Nc1ccc(OC(F)F)cc1` (configuration not stated), the “activity change, negative = inhibition” value is -21% (inactive).
As to `O=C(NCCCN1CCN(c2cccc(Cl)c2)CC1)c1nnc(Cc2ccc(F)cc2Cl)o1`, the Potency was 12.6 µM (active).
As for `Cc1ccc(S(=O)(=O)N2C[C@]3(O)C[C@@H]4C(=O)N(c5ccccc5)C(=O)[C@@H]4C[C@]3(OC(=O)NC3CC3)C2)cc1`, the “activity change, negative = inhibition” value was 6.42% (inactive).
As to `CC1(C(=O)Nc2cccc3cccnc23)CCN1C(=O)CCC1CCCC1` (configuration not stated), the “activity change, negative = inhibition” value is -3.58% (inactive).
For the compound `COc1ccc(C2CC(c3ccc(C)cc3)Nc3ncnn32)cc1` (configuration not stated), the “activity change, negative = inhibition” value is 5.72% (inactive).
On to `O=C(O)c1cccc(NC(=S)N/N=C/c2c[nH]c3ccccc23)c1`, for which the “activity change, negative = inhibition” value was -14.5% (inactive).
The same measure, in the same setting: next, `CCN(CC)C(=O)C1CCCN(Cc2cccc(Cl)c2)C1` (configuration not stated): 10.3% (inactive).
Turning to `O=C(NCc1ccc(F)cc1)c1cc(C2CCCCN2C(=O)c2ccccn2)on1` (configuration not stated), the “activity change, negative = inhibition” value was 11.6% (inactive).
As to `O=C1NC[C@H](Cc2ccc(O)cc2)N(C[C@@H]2CCCN2C[C@H](Cc2ccccc2)N2C[C@H](Cc3ccccc3)N(CC3CCCCC3)C(=O)C2=O)C1=O`, the “activity change, negative = inhibition” value is -1.28% (inactive).
On to `CC1CN(Cc2ccccc2)C(=S)NC1=O` (configuration not stated), for which the “activity change, negative = inhibition” value was 0.404% (inactive).
`O=C(CN1CCCCCC1)Nc1ccc(Br)cc1Br`: the Potency was 10 µM (active).
Regarding `O=C1C[C@@H]2c3c(cccc3CN1Cc1ccccc1)C[C@@H](O)[C@H]2O`, the “activity change, negative = inhibition” value was 26.3% (inactive).
Turning to `Cc1cc(Br)cn2c(Cc3cccc(F)c3)c(-c3cccc(Br)c3)nc12`, the “activity change, negative = inhibition” value is -29.4% (inactive).
As for `O=C(O)C1CCCN1c1nc(Cl)ccc1[N+](=O)[O-]` (configuration not stated), the “activity change, negative = inhibition” value was -3.65% (inactive).
On to `O=C(NC1(C(F)(F)F)N=C(c2ccccc2)N(C2CCCCC2)C1=O)c1ccccc1F` (configuration not stated), for which the Potency is 11.2 µM (active).
For the compound `Nc1ncnc2c1ncn2[C@@H]1O[C@H](C(=O)N2CCCN(Cc3ccccc3F)CC2)[C@@H](O)[C@H]1O`, the “activity change, negative = inhibition” value is 20.7% (inactive).
Take `COc1ccc(S(=O)(=O)N2CCC(C(=O)NCCC(=O)Nc3ccccc3OC)CC2)cc1`: the “activity change, negative = inhibition” value was 9.44% (inactive).
Turning to `Clc1ccc(COn2c(-c3ccc(Cl)cc3Cl)nc3ncccc32)cc1`, the Potency is 10 µM (active).
With `COc1ccccc1-c1sc2ccccc2c1-c1ccc(Br)nc1`, the Potency is 10 µM (active).
In the case of `CSc1ccc(CNC(=O)C2(C)CCCN2C)cc1` (configuration not stated), the “activity change, negative = inhibition” value was 9.89% (inactive).
As for `O=C(OCCOc1ccccc1F)c1cc(S(=O)(=O)N2CCOCC2)ccc1F`, the “activity change, negative = inhibition” value was 1.47% (inactive).
As for `O=C(NC1CCCC1)C1c2ccccc2OCC(=O)N1Cc1ccccc1` (configuration not stated), the “activity change, negative = inhibition” value is 1.36% (inactive).
In the case of `Cc1ccc(OCc2n[nH]c(=S)n2-c2ccccc2)cc1`, the “activity change, negative = inhibition” value was -15.4% (inactive).
As to `N#Cc1cccc(NC(=O)c2cc(C3CCCCN3C(=O)CCc3ccccc3)on2)c1` (configuration not stated), the “activity change, negative = inhibition” value was -20.6% (inactive).
`O=C(OCc1cn([C@H]2C[C@H](c3ccccc3)N(C(=O)c3cccs3)C[C@@H]2O)nn1)c1ccccc1`: the “activity change, negative = inhibition” value is -9.16% (inactive).
For the compound `O=C1CCC(CCC(=O)N2CCCC(C(=O)c3ccc(Cl)cc3)C2)=NN1` (configuration not stated), the “activity change, negative = inhibition” value is 16% (inactive).
For `O=C(Nc1ccc(OCCO)cc1)c1csc([C@H]2C[C@H](O)[C@@H](CO)O2)n1`, the “activity change, negative = inhibition” value is 14.8% (inactive).
Regarding `O=C(COc1ccc(Br)cc1)OCC(=O)c1ccc[nH]1`, the “activity change, negative = inhibition” value is 5.29% (inactive).
Regarding `Cc1ccc(S(=O)(=O)N(CC(=O)Nc2cccnc2)c2ccc(Br)cc2)cc1`, the Potency was 11.2 µM (active).
`CCc1nc2ccc(C(=O)N3CCN(S(=O)(=O)CC)CC3)cn2c1N(C=O)CCC(C)C`: the “activity change, negative = inhibition” value is 22% (inactive).
`CCOc1ccc(N(Cc2ccccc2)C(=O)c2nc(SCC)ncc2Cl)cc1`: the Potency is 5.62 µM (active).
As for `CCCS(=O)(=O)NC(=O)C1(C)CCN(C(=O)c2sccc2C)C1` (configuration not stated), the “activity change, negative = inhibition” value is 9.36% (inactive).
For the compound `Cc1cc(C)n2c(Nc3c(C)cccc3C)c(CCc3ccccc3)nc2n1`, the “activity change, negative = inhibition” value was -31.1% (inactive).
Consider `O=S(=O)(c1ccccc1)N1CCc2ccccc21`, for which the “activity change, negative = inhibition” value was -1.14% (inactive).
On to `CNc1cnc(-c2cc(OC)c(OC)c(OC)c2)cn1`, for which the “activity change, negative = inhibition” value is 5.37% (inactive).
Take `Cc1cccnc1NC(=O)CSc1nnc(COc2ccc(C(C)C)cc2)n1C`: the “activity change, negative = inhibition” value was 1.37% (inactive).
Regarding `CCc1nc2ccc(C(=O)N(C)Cc3ccco3)cn2c1N(C)C(=O)Cc1ccccc1`, the “activity change, negative = inhibition” value is -3.62% (inactive).
On to `CC1(C(=O)NS(=O)(=O)c2cccc(F)c2)CCN1C(=O)Cc1cc(F)ccc1F` (configuration not stated), for which the “activity change, negative = inhibition” value is 11.6% (inactive).
For the compound `COc1ccc(CN(CC(=O)NC2CCCC2)C(=O)CCC(=O)Nc2cc(C)on2)cc1`, the “activity change, negative = inhibition” value is -8.66% (inactive).
As to `CCN(CC)CCCNC(=O)c1ccc2c(=O)n(Cc3ccc4c(c3)OCO4)c(=S)[nH]c2c1`, the activity change, negative = inhibition was -18.1% [at 7.66 µM] (inactive).
Take `CN1CCN(C2Cc3ccc(Cl)cc3Sc3ccc(F)cc32)CC1` (configuration not stated): the Potency is 8.91 µM (active).
Consider `O=C(CC[C@H]1O[C@@H](n2ccc(=O)[nH]c2=O)[C@H](O)[C@@H]1O)N[C@H](Cc1ccccc1)C(=O)NCc1ccco1`, for which the “activity change, negative = inhibition” value was 12.8% (inactive).
Same read-out and setting: with `CCCNC(=O)C1(C)CCCN(Cc2c(C)nn(-c3ccccc3)c2C)C1` (configuration not stated) the figure was -17.1% (inactive).

Source of the values: PubChem BioAssay AID624417 (National Center for Advancing Translational Sciences (NCATS), 2012).
